Experiment in all cases: NCI-60 one-dose screen, 48 h (100 = growth as untreated, 0 = no growth, -100 = all killed)
Holding throughout (details): 10 µM

The subject of experiment [1] is HCT-15 colon.
The subject of experiment [2] is HT29 colon.
Experiment [3] has as its system SNB-75 CNS.
For experiment [4], the system named is SNB-19 CNS.
Experiment [5] relates to U251 CNS.
In experiment [6] the test system is PC-3 prostate.
The subject of experiment [7] is SK-MEL-5 melanoma.
The subject of experiment [8] is UACC-62 melanoma.
The subject of experiment [9] is LOX IMVI melanoma.
The subject of experiment [10] is SK-MEL-28 melanoma.
Experiment [11] has as its system SK-MEL-2 melanoma.
The subject of experiment [12] is EKVX NSCLC.
In experiment [13] the test system is SN12C renal.
For experiment [14], the system named is UO-31 renal.
Experiment [15] has as its system TK-10 renal.
The subject of experiment [16] is ACHN renal.
In experiment [17] the test system is CAKI-1 renal.
Experiment [18] has as its system A498 renal.
The test system of experiment [19] is CCRF-CEM leukemia.
Experiment [20] deals with MOLT-4 leukemia.

The structures appear in SMILES notation. The panel holds about 83,000 compounds, 20% with a hit somewhere; the sample as a whole holds those more often.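 Interpretation: 100, growth as untreated; towards 0, rising growth inhibition; 0, no net growth; 0 to -100, cell death. Compounds scoring below 10 were considered active.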 A number with no mark means an inactive call. Calls of active or inactive are those of the source.

`COc1csc(/C=N/NC(=O)c2[nH]c3ccc(Br)cc3c2-c2ccccc2)c1`: the growth in experiment [1] is 0.545% (active); in experiment [2], -30.8% (active); in [3] it was 4.17% (active); in experiment [4], 29.1%; in experiment [5], 9.71% (active); in experiment [6], 14.9%. Further, the growth in experiment [7] is -37.2% (active); in [8] it was 20.3%; in experiment [9] it was 12.6%; in [10], 35.3%; in experiment [11], 10.3%; in [12] it was 49.2%. Also, the growth was 5.51% (active) in experiment [13]; 36.7% in [14]; 32.8% in experiment [15]; 19.1% in experiment [16]; 9.49% (active) in experiment [17]; 57.8% in experiment [18]. The results for the growth in experiment [19] and in experiment [20] were -2.42% (active) and 1.69% (active), respectively.

For the compound `c1ccc(C(=C(c2ccc(OCCN3CCCCC3)cc2)c2ccc(OCCN3CCCCC3)cc2)C2CCCC2)cc1`, the growth in experiment [1] is 34.6%; in experiment [2], -96.2% (active); in experiment [3], -24.5% (active); in experiment [4], -96.8% (active); in [5], -96.4% (active); in experiment [6], -37.1% (active). Moreover, the growth in experiment [7] is -100% (active); in experiment [8] it was -97.1% (active); in experiment [9] it was -100% (active); in experiment [10], -75.6% (active); in experiment [11], -90.2% (active); in [12] it was 21.4%. Besides, the growth was -8.67% (active) in experiment [13]; 89.5% in experiment [14]; 16.6% in experiment [15]; 80.3% in experiment [16]; 76.1% in experiment [17]; 102% in [18]. Further, in [19], the growth was -60.4% (active).

In the case of `CCN(CC)CCOc1ccc(C(=C(C)c2ccccc2)c2ccc(OCCN(CC)CC)cc2)cc1`, the growth in [1] was -31.2% (active); in experiment [2], -57.6% (active); in [3], 6.51% (active); in experiment [4], 9.06% (active); in [5], -21.8% (active); in experiment [6], 22.7%. For the same compound, the growth in experiment [7] is -100% (active); in experiment [8], -86.5% (active); in experiment [9], -98.8% (active); in experiment [10], -96.5% (active); in [11] it was -75.8% (active); in experiment [12] it was 35.3%. The growth is 56.9% in [13]; -41.6% (active) in [14]; -9.31% (active) in experiment [15]; -13.3% (active) in [16]; 8.81% (active) in [17]; 78.5% in experiment [18]. Besides, the growth in experiment [19] is -27.2% (active).

On to `Nc1nc(Nc2ccc(Cl)cc2)nn1Cc1cccc(Br)c1`, for which the growth was 29.9% in [1]; 54.1% in [2]; 69.9% in [3]; 57.2% in experiment [4]; 58.6% in experiment [5]; 22.9% in experiment [6]. Also, the growth in experiment [7] was 47.4%; in [8], 29.9%; in experiment [9], 13.7%; in [10], 44.8%; in experiment [11], 27.2%; in [12], 22.3%. For the same compound, the growth was 41.1% in experiment [13]; 18.2% in [14]; 61.1% in experiment [15]; 22.8% in experiment [16]; 26.9% in experiment [17]; -1.15% (active) in experiment [18]. Moreover, the growth in experiment [19] is 34.3%; in experiment [20] it was 20.1%.

Regarding `COc1ccc(C(C)=C(c2ccc(OCCCN(C)C)cc2)c2ccc(OCCCN(C)C)cc2)cc1`, the growth in experiment [1] was -72.7% (active); in experiment [2], -94.3% (active); in [3], -95.3% (active); in [4], -97.4% (active); in [5], -97.5% (active); in experiment [6], -82.3% (active). Also, the growth is -98.5% (active) in [7]; -96.6% (active) in experiment [8]; -92.5% (active) in [9]; -97.9% (active) in experiment [10]; -92.8% (active) in [11]; -85.1% (active) in experiment [12]. The growth was -94.2% (active) in [13]; -99.4% (active) in [14]; -97.7% (active) in experiment [15]; -100% (active) in experiment [16]; -100% (active) in experiment [17]; -85.2% (active) in [18]. For the same compound, in [19], the growth was -81.2% (active).

Turning to `CN(C)c1ccc(/C=C/c2nc3ccccc3c(=O)n2CC(=O)Nc2ccc(Cl)cc2)cc1`, the growth in [1] is 42.2%; in experiment [2] it was 31.9%; in experiment [3], 64%; in [4], 34.8%; in [5] it was 39.7%; in experiment [6], 30.2%. In addition, the growth was 55.7% in experiment [7]; 70.6% in [8]; 9.3% (active) in experiment [9]; 66% in experiment [10]; 94.9% in [11]; 80% in [12]. Further, the growth was 76.4% in [13]; 87.4% in experiment [14]; 83.1% in [15]; 43.3% in experiment [16]; 53.1% in [17]; 76.1% in experiment [18]. Moreover, the growth was 88.6% in experiment [19] and 74.7% in [20].

As for `COc1cccc(-c2nn(-c3ccccc3)cc2-c2ccnc(NCCCNC(=O)Nc3ccc(F)cc3)c2)c1`, the growth in experiment [1] was -16.3% (active); in experiment [2], -7.83% (active); in [3], 0.286% (active); in [4], 6% (active); in experiment [5], 8.94% (active); in [6] it was 3.99% (active). Further, the growth was -71% (active) in [7]; 11.4% in [8]; 3.45% (active) in experiment [9]; -3.54% (active) in [10]; -40.6% (active) in experiment [11]; 20.7% in experiment [12]. In addition, the growth in experiment [13] is 23.6%; in experiment [14], 17.7%; in experiment [15], 49.8%; in experiment [16], 20.6%; in [17], 19.2%; in [18] it was 58%. Moreover, the growth in experiment [19] was -26.7% (active).

`Cc1ccc(-c2ccc(SCC(=O)Nc3ccc(S(N)(=O)=O)cc3Br)nn2)cc1`: the growth in experiment [1] was 9.74% (active); in experiment [2], 11.4%; in [3] it was 68%; in experiment [4], 39.5%; in experiment [5], -45.8% (active); in experiment [6], 18.4%. The growth is 68.4% in [7]; 60% in experiment [8]; -66.4% (active) in experiment [9]; 60.9% in experiment [10]; 80.6% in experiment [11]; 62.5% in [12]. The growth was 39.5% in experiment [13]; 70.6% in [14]; 84.7% in [15]; 11.7% in experiment [16]; 56.9% in experiment [17]; 87.2% in experiment [18]. For the same compound, the growth is 93.4% in [19] and 89.9% in experiment [20].
